Compounds with a hit are over-represented: about 1.6% of the library has one in this group of screens.
NALP1 inh: blocks the NALP1 inflammasome reconstituted in yeast. S. cerevisiae NALP1/ASC/caspase-1 growth, X-gal OD620, 72 h. inhibition, % at 10 µM. 280,000 tested, 0.61% active. AID 2071; in the data active = inhibition mostly above about 24%, no sharp cut-off; inactive = mostly below about 32%
PolyA inh: inhibitors of polyadenylation in S. cerevisiae; S. cerevisiae SKY197-pL101 polyadenylation reporter, beta-gal luminescence; efflux-impaired pdr1/pdr3 knockout yeast; score 100 = 6 SD above DMSO; activity score, % at 12 µM; 300,000 tested, 0.02% active;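 active = lowest replicate activity score at least 50, where 100 means six control SD above control mean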;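 also: yeast exposed to compound for 9 h at 30 °C; higher score means more reporter readthrough which indicates perturbed polyadenylation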
OPRM1-OPRD1 inv: mu-delta opioid heterodimer inverse agonism. P35372+P41143. 340,000 tested, 0.21% active. inhibition, % at 9.3 µM. cell-based MOR-DOR heterodimer luminescence. AID 504357; in the data active = inhibition above about 22%, passing the limit was not always enough
Target sequence (P35372 whole entry, looked up): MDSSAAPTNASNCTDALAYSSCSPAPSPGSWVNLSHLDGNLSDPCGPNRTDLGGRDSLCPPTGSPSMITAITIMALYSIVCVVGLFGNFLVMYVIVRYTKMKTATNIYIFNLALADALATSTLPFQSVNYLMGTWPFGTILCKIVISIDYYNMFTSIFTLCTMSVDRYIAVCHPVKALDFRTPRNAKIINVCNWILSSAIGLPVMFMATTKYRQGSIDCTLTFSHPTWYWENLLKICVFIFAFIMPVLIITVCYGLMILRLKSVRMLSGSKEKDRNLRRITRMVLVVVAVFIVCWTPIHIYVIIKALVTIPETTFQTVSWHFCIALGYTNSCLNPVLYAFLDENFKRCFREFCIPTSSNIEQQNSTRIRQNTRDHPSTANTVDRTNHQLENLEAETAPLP
Target sequence (P41143 whole entry, looked up): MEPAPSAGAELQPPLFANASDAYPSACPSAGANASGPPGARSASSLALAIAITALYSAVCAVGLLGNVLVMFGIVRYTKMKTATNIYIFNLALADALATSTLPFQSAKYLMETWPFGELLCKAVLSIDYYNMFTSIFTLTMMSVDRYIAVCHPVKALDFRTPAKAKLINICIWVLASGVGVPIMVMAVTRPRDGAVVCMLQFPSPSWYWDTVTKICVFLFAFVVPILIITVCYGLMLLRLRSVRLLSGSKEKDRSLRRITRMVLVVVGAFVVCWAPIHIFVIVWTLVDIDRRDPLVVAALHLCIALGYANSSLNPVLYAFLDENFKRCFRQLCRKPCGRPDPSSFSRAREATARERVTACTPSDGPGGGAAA
HTR5A inv ctr: counter-screen for OPRM1-OPRD1 inverse agonists: human HTR5A inverse agonism | inhibition, % at 9.3 µM | HTR5A cell line, luminescence | AID 504634 | 340,000 tested, 0.083% active | P47898; in the data active = inhibition mostly above about 23%, no sharp cut-off; inactive = mostly below about 18%
HTR5A ag ctr: HTR5A agonism, opioid heterodimer counter-screen; AID 504692; activation, % at 9.3 µM; 340,000 tested, 0.61% active; P47898; HTR5A agonist assay, luminescence, cell-based; in the data active = activation mostly above about 9.5%, no sharp cut-off; inactive = mostly below about 7.6%
OPRM1-OPRD1 ag: OPRM1-OPRD1 heterodimerization agonism | cells, luminescence | P35372+P41143 | 340,000 tested, 0.3% active | AID 504326 | activation, % at 9.3 µM; in the data active = activation above about 18%
Of the large screens only hits and unclear results are named; the others gave an inactive call.

CCCOc1ccc(-c2c(C(=O)N/N=C/c3ccc(C)o3)nnn2-c2nonc2N)cc1	HTR5A ag ctr 9.8, OPRM1-OPRD1 ag 19.4
CC1CCc2c(C(=O)Nc3ccc(N4CCOCC4)cc3)csc2C1 (stereo unspecified)	NALP1 inh 27
COc1ccc(C(=O)c2no[n+]([O-])c2C(=O)c2ccc(OC)cc2)cc1	HTR5A ag ctr 26, OPRM1-OPRD1 ag 40
N#C/C(=C\c1ccc(O)c(O)c1)C(=O)c1ccc(O)c(O)c1	none (no result: NALP1 inh, PolyA inh)
CCN(C(=O)c1cccs1)c1nc(-c2ccc(OC)cc2)cs1	none
O=C(C1=C[C@H](c2csc3ccccc23)C[C@H](OCCCCO)O1)N1CCN(Cc2ccccc2)CC1	NALP1 inh 30.4
Cc1ccc(-c2csc(NC(=O)c3ccc(Br)cc3)c2C(=O)O)cc1	NALP1 inh 61
COc1ccc(OC)c(S(=O)(=O)N(C)CC(=O)N2CCOCC2)c1	HTR5A ag ctr 11
CC(NC(=O)CCCCCCN1C(=O)c2ccccc2C1=O)c1ccc2c(c1)CCCC2 (stereo unspecified)	PolyA inh 82
Cc1cc(NC(=O)Nc2cccc(C(F)(F)F)c2)n(C)n1	NALP1 inh 31.7
O=[N+]([O-])c1ccc2nc(CCCc3nc4ccc([N+](=O)[O-])cc4[nH]3)[nH]c2c1	NALP1 inh 32
COc1cccc(-c2cc(C(=O)Nc3ccncc3)c3ccccc3n2)c1	HTR5A ag ctr 14
COC(=O)Nc1ccc(S(=O)(=O)N2CCC(C(=O)N3CCCC(C)C3)CC2)cc1 (stereo unspecified)	NALP1 inh 37.8
CC(Sc1ccc(Cl)cc1)C(=O)N(C)CC(=O)Nc1ccc(N2CCOCC2)cc1 (stereo unspecified)	none (no result: NALP1 inh)
O=C(CCl)N(C/C=C/c1ccccc1)c1ccc2c(c1)OCCO2	HTR5A ag ctr 71, OPRM1-OPRD1 ag 38
C/C(=N\NC(=O)COc1ccc(C)cc1Br)c1cc([N+](=O)[O-])cs1	none
O=C(COC(=O)c1cc(S(=O)(=O)NCc2ccccc2)ccc1O)NCc1ccccc1	none
Fc1ccc(-[n+]2nc(Nc3ccccc3)sc2-c2c3ccccc3cc3ccccc23)cc1	HTR5A ag ctr 17
O=C1Nc2ccccc2/C1=N/N=C/c1cccc(O)c1	none
CCOc1ccc(Nc2nc(N)nc(CCl)n2)cc1	HTR5A ag ctr 90.1, OPRM1-OPRD1 ag 67.6
O=C(/C=C/c1ccc(F)cc1)c1ccccc1Br	NALP1 inh 54.9
Cc1cccc(OCC(=O)NCCCNC(=O)c2ccco2)c1	none
Cc1cccc(NC(=O)c2cc(C)nc3ccccc23)c1	HTR5A ag ctr 14
COc1ccc(S(=O)(=O)N2CCCCC2)cc1NC(=O)CSc1ncccn1	none (no result: NALP1 inh, PolyA inh)
Cc1ccc(CNC(=S)Nc2ccc(NS(=O)(=O)c3ccc(C)cc3)cc2)cc1	HTR5A ag ctr 11
CCc1ccc(N=CC2=C(O)CC(c3ccco3)CC2=O)cc1 (stereo unspecified)	NALP1 inh 37.6
O=C(CSc1n[nH]c(-c2cccs2)n1)N1CCN(S(=O)(=O)c2ccc3ccccc3c2)CC1	HTR5A ag ctr 9.8
NC(N)=N/N=C/c1cc([N+](=O)[O-])ccc1O	none
O=C(COC(=O)Cc1ccccc1F)NC(=O)NC1CCCC1	HTR5A ag ctr 11.7 (no result: NALP1 inh, PolyA inh)
Cc1ccc2c(=O)cc(C(=O)NCc3ccccc3)oc2c1C	none
COc1ccccc1N1CCN(C(=O)c2sc3ncnc(N4CCN(c5ccccn5)CC4)c3c2C)CC1	none
CCOCC(=O)N1CCN(c2ccccc2OC)CC1	none
Cc1ccc(C(O)(C(=O)NN(C(=O)c2ccccc2)c2ccccc2)c2ccc(C)cc2)cc1	none
O=C(CCCCCNc1nc(=S)[nH]c2ccccc12)NCc1ccccc1Cl	PolyA inh inconclusive (no result: OPRM1-OPRD1 inv, HTR5A inv ctr, HTR5A ag ctr, OPRM1-OPRD1 ag)
CCOc1ccc(-c2c(C(=O)N/N=C/c3cccc(Br)c3)nnn2-c2nonc2N)cc1	NALP1 inh 37.2
CCn1c(=O)c(C(=O)Nc2ncccc2O)c(O)c2ccccc21	none
Cc1ccc(CNC(=O)c2cc3c(=O)n(C)c4ccccc4c3n2C)o1	none
COC1OC(O)C(NC(=O)C(F)(F)F)CC1O (stereo unspecified)	none (no result: NALP1 inh, PolyA inh)
Cc1cnc2c(c1)C(=O)c1ccccc1-2	none
CC1CN(Cc2ccccc2)C(=O)NC1=O (stereo unspecified)	none (no result: NALP1 inh, PolyA inh)
OCCN1CCN(c2ncnc3ccc(Br)cc23)CC1	NALP1 inh 32.2
Cc1cc(N=Nc2ccccc2C(=O)O)c(C)c(C)c1O	none
O=C(NCc1ccco1)c1cc2ccccc2o1	none
C/C=N\NC(=O)COc1cc(C)ccc1C	none (no result: OPRM1-OPRD1 inv, HTR5A inv ctr, HTR5A ag ctr, OPRM1-OPRD1 ag)
COc1ccc(NC(=O)Nc2cccc(C(F)(F)F)c2)cn1	HTR5A ag ctr 12.9
CC(C)CC1(C)NC(=O)N(CC(=O)N2C(C)CCCC2C)C1=O (stereo unspecified)	HTR5A ag ctr 13 (no result: NALP1 inh, PolyA inh)
Oc1c(Cl)cc(Cl)cc1CNn1cnnc1	none
CC(C)(C)C(=O)Nc1cc(NC(=O)C(C)(C)C)cc(C(=O)Nc2c[nH]c(=O)[nH]c2=O)c1	none (no result: NALP1 inh, OPRM1-OPRD1 inv, HTR5A inv ctr, HTR5A ag ctr, OPRM1-OPRD1 ag)
Cc1ccc([N+](=O)[O-])cc1NC(=O)CNC1CCCCC1	none
O=C(COc1ccc(C(=O)O)cc1)Nc1cccc(C(F)(F)F)c1	none
O=C1N[C@@H](Cc2ccccc2)COC(=O)[C@@H](Cc2ccc(F)cc2)CC/C=C/C[C@H]1CC(=O)N(CCO)Cc1ccccc1	none (no result: NALP1 inh, PolyA inh)
COc1cc([N+](=O)[O-])ccc1NC(=O)C[n+]1cccc(C(C)=O)c1	none
COc1ccc(CNCC(O)(c2ccccc2)c2ccc(Cl)cc2)cc1 (stereo unspecified)	NALP1 inh 56.8
COc1ccccc1/C=N/NC(=O)c1nnn(-c2nonc2N)c1-c1cccs1	NALP1 inh 37.0
Cc1nc2ccc(C(C(F)(F)F)(C(F)(F)F)C(F)(F)F)cc2[nH]1	NALP1 inh 40
CCOC(=O)C(C(=O)OCC)C(C(=O)OCC)N1CCOCC1 (stereo unspecified)	NALP1 inh 101, PolyA inh inconclusive
Cc1ccc(NC(=O)c2ccc3ccccc3n2)nc1	HTR5A ag ctr 13.9
COCC(C)n1c(SCC(=O)c2cc(C)n(C)c2C)nc2ccccc2c1=O (stereo unspecified)	none
CN1C[C@@H]2C[C@@H](C3=Cc4cc(Cl)ccc4OC3)N3CCC[C@@]23C1=O	none
CCCCCOC(=O)Cn1c(=O)oc2ccccc21	none
COCCCNc1nc(-c2ccc(Cl)cc2)nc2ccccc12	NALP1 inh 36
CC(NCCC(c1ccccc1)c1ccccc1)c1ccccc1 (stereo unspecified)	NALP1 inh 54.1
COc1ccc(N2CCN(C(c3cccs3)C(C)NC(=O)c3ccco3)CC2)cc1 (stereo unspecified)	none
CCN1CCN(CC(=O)Nc2cc(C(F)(F)F)ccc2OCCOC)CC1	none (no result: NALP1 inh)
CC1CCc2c(C(=O)NCCN3CCOCC3)csc2C1 (stereo unspecified)	none
COc1ccccc1CN1C[C@@H]2C[C@@H](C3=Cc4cc(Cl)ccc4OC3)N3CCC[C@@]23C1=O	NALP1 inh 25.8

From PubChem
